“And” between values parts separate entries of the source, which are not always exact repeats. Identical values can stand only once. Screen size: about 5,500 compounds; about 2,000 (36%) were called active. Another 18% or so got no clear call; they are omitted. This is one part of the list. Values without a mark were called inactive. No stated cut-off is given here; in the data, active means normalized growth mostly below about 0.91 (no sharp cut-off); inconclusive means no clear call, values can overlap the other calls; inactive means mostly above about 0.92.
Test: chemical genetic growth profiling, strain panel (AID 1159580);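 further: tested at 20 µM; growth read once vehicle control cultures reached saturation at 30 °C; 1 = growth at the plate median or of vehicle wells; lower values mean less growth of the strain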
Conditions: growth OD
[1] = S. cerevisiae deletion strains, locus YAL013W, strain DEP1, hits give low values
[2] = S. cerevisiae deletion strains, locus YBR229C, strain ROT2, hits give low values
[3] = S. cerevisiae deletion strains, locus YDL101C, strain DUN1, hits give low values
[4] = S. cerevisiae deletion strains, locus YDR150W, strain NUM1, hits give low values
[5] = S. cerevisiae deletion strains, locus YEL061C, strain CIN8, hits give low values
[6] = S. cerevisiae deletion strains, locus YGR078C, strain PAC10, hits give low values
[7] = S. cerevisiae deletion strains, locus YHR030C, strain SLT2, hits give low values
[8] = S. cerevisiae deletion strains, locus YJR043C, strain POL32, hits give low values
[9] = S. cerevisiae deletion strains, locus YJR075W, strain HOC1, hits give low values
[10] = S. cerevisiae deletion strains, locus YLR039C, strain RIC1, hits give low values
[11] = S. cerevisiae deletion strains, locus YLR262C, strain YPT6, hits give low values
[12] = S. cerevisiae deletion strains, locus YMR263W, strain SAP30, hits give low values
[13] = S. cerevisiae deletion strains, locus YNL153C, strain GIM3, hits give low values
[14] = S. cerevisiae deletion strains, locus YNL322C, strain KRE1, hits give low values
[15] = S. cerevisiae deletion strains, locus YPL055C, strain LGE1, hits give low values
[16] = S. cerevisiae deletion strains, locus YPL241C, strain CIN2, hits give low values
[17] = S. cerevisiae strains, strain wild type, hits give low values

O/N=C(/CNC(c1ccccc1)(c1ccccc1)c1ccccc1)c1ccccc1
normalized growth [1]: 0.969 | normalized growth [2]: 0.977 | normalized growth [3]: 0.963 | normalized growth [4]: 0.9 | normalized growth [5]: 0.949 | normalized growth [6]: 0.987 | normalized growth [7]: 0.594 (active) | normalized growth (S. cerevisiae deletion strains, locus YHR087W, strain rtc3, hits give low values): 1.01 | normalized growth (S. cerevisiae deletion strains, locus YJL187C, strain SWE1, hits give low values): 0.97 | normalized growth [8]: 0.988 | normalized growth [9]: 1.02 | normalized growth [10]: 1.01 | normalized growth (S. cerevisiae deletion strains, locus YLR058C, strain SHM2 (second series), hits give low values): 0.975 | normalized growth (S. cerevisiae deletion strains, locus YLR085C, strain ARP6, hits give low values): 0.819 | normalized growth [11]: 1.02 | normalized growth (S. cerevisiae deletion strains, locus YML094W, strain GIM5, hits give low values): 0.969 | normalized growth (S. cerevisiae deletion strains, locus YMR219W, strain ESC1, hits give low values): 0.968 | normalized growth [12]: 0.999 | normalized growth [13]: 1.03 | normalized growth (S. cerevisiae deletion strains, locus YNL298W, strain CLA4 (second series), hits give low values): 1 | normalized growth [14]: 0.985 | normalized growth (S. cerevisiae deletion strains, locus YNR030W, strain Alg12, hits give low values): 0.976 | normalized growth [15]: 0.998 | normalized growth [16]: 0.964 | normalized growth (S. cerevisiae deletion strains, locus YPR135W, strain CTF4, hits give low values): 0.758 | normalized growth [17]: 0.969

NCCCCNCCCN
normalized growth [1]: 1.01 and 0.954 | normalized growth (S. cerevisiae deletion strains, locus YAL040C, strain CLN3, hits give low values): 0.977 | normalized growth (S. cerevisiae deletion strains, locus YBR021W, strain FUR4, hits give low values): 1.11 | normalized growth [2]: 0.997 | normalized growth (S. cerevisiae deletion strains, locus YCL029C, strain bik1, hits give low values): 0.95 | normalized growth (S. cerevisiae deletion strains, locus YCL061C, strain MRC1 (second series), hits give low values): 0.982 | normalized growth (S. cerevisiae deletion strains, locus YDL035C, strain GPR1, hits give low values): 1.02 | normalized growth (S. cerevisiae deletion strains, locus YDL074C, strain BRE1, hits give low values): 0.98 | normalized growth [3]: 0.981 | normalized growth (S. cerevisiae deletion strains, locus YDL134C, strain PPH21, hits give low values): 1.01 | normalized growth (S. cerevisiae deletion strains, locus YDL185W, strain tfp1, hits give low values): 0.946 | normalized growth (S. cerevisiae deletion strains, locus YDL192W, strain arf1, hits give low values): 0.983 | normalized growth (S. cerevisiae deletion strains, locus YDR101C, strain arx1, hits give low values): 0.988 | normalized growth [4]: 0.978 and 1 | normalized growth (S. cerevisiae deletion strains, locus YDR162C, strain NBP2, hits give low values): 0.998 | normalized growth (S. cerevisiae deletion strains, locus YDR318W, strain mcm21, hits give low values): 0.987 | normalized growth (S. cerevisiae deletion strains, locus YDR363W, strain ESC2, hits give low values): 0.971 | normalized growth (S. cerevisiae deletion strains, locus YDR388W, hits give low values): 0.996 | normalized growth (S. cerevisiae deletion strains, locus YDR502C, strain sam2, hits give low values): 1.01 | normalized growth [5]: 0.995 | normalized growth (S. cerevisiae deletion strains, locus YER002W, strain NOP16, hits give low values): 0.991 | normalized growth (S. cerevisiae deletion strains, locus YER110C, hits give low values): 0.979 | normalized growth (S. cerevisiae deletion strains, locus YER155C, strain BEM2, hits give low values): 1.01 | normalized growth (S. cerevisiae deletion strains, locus YER167W, strain BCK2, hits give low values): 1 | normalized growth (S. cerevisiae deletion strains, locus YGL078C, strain dbp3, hits give low values): 0.981 | normalized growth (S. cerevisiae deletion strains, locus YGL086W, strain mad1, hits give low values): 0.996 | normalized growth (S. cerevisiae deletion strains, locus YGL248W, strain PDE1, hits give low values): 1 | normalized growth [6]: 0.972 | normalized growth (S. cerevisiae deletion strains, locus YGR135W, strain pre9, hits give low values): 0.999 | normalized growth (S. cerevisiae deletion strains, locus YGR229C, strain SMI1, hits give low values): 0.991 | normalized growth (S. cerevisiae deletion strains, locus YGR252W, strain gcn5, hits give low values): 1.13 | normalized growth [7]: 0.985 and 0.976 | normalized growth (S. cerevisiae deletion strains, locus YHR079C, strain IRE1 (second series), hits give low values): 0.981 | normalized growth (S. cerevisiae deletion strains, locus YHR079C, strain IRE1, hits give low values): 0.985 | normalized growth (S. cerevisiae deletion strains, locus YHR094C, strain hxt1, hits give low values): 0.972 | normalized growth (S. cerevisiae deletion strains, locus YHR129C, strain ARP1, hits give low values): 0.989 | normalized growth (S. cerevisiae deletion strains, locus YHR200W, strain rpn10, hits give low values): 0.992 | normalized growth (S. cerevisiae deletion strains, locus YIL066C, strain RNR3, hits give low values): 0.99 | normalized growth (S. cerevisiae deletion strains, locus YIL073C, strain SPO22, hits give low values): 0.722 | normalized growth (S. cerevisiae deletion strains, locus YIR030C, strain dcg1, hits give low values): 0.99 | normalized growth (S. cerevisiae deletion strains, locus YJL095W, strain BCK1, hits give low values): 0.977 and 1.02 | normalized growth (S. cerevisiae deletion strains, locus YJL134W, strain LCB3, hits give low values): 0.995 | normalized growth (S. cerevisiae deletion strains, locus YJL168C, strain set2, hits give low values): 0.991 | normalized growth (S. cerevisiae deletion strains, locus YJL187C, strain SWE1 (second series), hits give low values): 0.964 | normalized growth [8]: 1 | normalized growth (S. cerevisiae deletion strains, locus YJR066W, strain TOR1, hits give low values): 0.931 | normalized growth [9]: 0.995 and 1 | normalized growth (S. cerevisiae deletion strains, locus YKL009W, strain mrt4, hits give low values): 0.991 | normalized growth (S. cerevisiae deletion strains, locus YKL068W, hits give low values): 0.977 | normalized growth (S. cerevisiae deletion strains, locus YKL085W, strain MDH1 (second series), hits give low values): 0.985 | normalized growth (S. cerevisiae deletion strains, locus YKL085W, strain MDH1, hits give low values): 0.985 | normalized growth (S. cerevisiae deletion strains, locus YKL190W, strain CNB1, hits give low values): 0.988 | normalized growth (S. cerevisiae deletion strains, locus YKR001C, strain vps1, hits give low values): 0.971 | normalized growth [10]: 0.973 | normalized growth (S. cerevisiae deletion strains, locus YLR058C, strain SHM2, hits give low values): 0.985 | normalized growth (S. cerevisiae deletion strains, locus YLR102C, strain apc9, hits give low values): 0.991 | normalized growth (S. cerevisiae deletion strains, locus YLR113W, strain HOG1, hits give low values): 1.05 | normalized growth [11]: 0.96 | normalized growth (S. cerevisiae deletion strains, locus YLR268W, strain sec22, hits give low values): 0.928 | normalized growth (S. cerevisiae deletion strains, locus YLR330W, strain CHS5, hits give low values): 0.991 | normalized growth (S. cerevisiae deletion strains, locus YLR342W, strain FKS1 (second series), hits give low values): 1.04 | normalized growth (S. cerevisiae deletion strains, locus YLR371W, strain rom2, hits give low values): 0.979 | normalized growth (S. cerevisiae deletion strains, locus YLR418C, strain cdc73, hits give low values): 1.01 | normalized growth (S. cerevisiae deletion strains, locus YML016C, strain PPZ1, hits give low values): 0.988 | normalized growth (S. cerevisiae deletion strains, locus YML124C, strain tub3, hits give low values): 0.986 | normalized growth (S. cerevisiae deletion strains, locus YMR078C, strain ctf18, hits give low values): 0.999 | normalized growth (S. cerevisiae deletion strains, locus YMR223W, strain ubp8, hits give low values): 1.03 | normalized growth [12]: 0.978 and 0.977 | normalized growth (S. cerevisiae deletion strains, locus YMR307W, strain GAS1, hits give low values): 1.12 and 0.988 | normalized growth (S. cerevisiae deletion strains, locus YNL067W, strain RPL9B, hits give low values): 0.972 | normalized growth (S. cerevisiae deletion strains, locus YNL128W, strain TEP1, hits give low values): 1.01 | normalized growth [13]: 0.971 and 1.03 | normalized growth (S. cerevisiae deletion strains, locus YNL175C, strain NOP13, hits give low values): 1 | normalized growth (S. cerevisiae deletion strains, locus YNL183C, strain NPR1, hits give low values): 0.959 | normalized growth (S. cerevisiae deletion strains, locus YNL197C, strain WHI3, hits give low values): 0.988 | normalized growth (S. cerevisiae deletion strains, locus YNL224C, strain SQS1, hits give low values): 0.98 | normalized growth (S. cerevisiae deletion strains, locus YNL233W, strain BNI4, hits give low values): 0.98 | normalized growth (S. cerevisiae deletion strains, locus YNL250W, strain rad50, hits give low values): 0.962 | normalized growth (S. cerevisiae deletion strains, locus YNL271C, strain bni1, hits give low values): 0.977 | normalized growth (S. cerevisiae deletion strains, locus YNL298W, strain CLA4, hits give low values): 0.981 | normalized growth (S. cerevisiae deletion strains, locus YNL307C, strain MCK1, hits give low values): 0.975 | normalized growth [14]: 0.988 and 0.982 | normalized growth (S. cerevisiae deletion strains, locus YNR052C, strain pop2, hits give low values): 0.995 | normalized growth (S. cerevisiae deletion strains, locus YOL006C, strain TOP1, hits give low values): 0.776 | normalized growth (S. cerevisiae deletion strains, locus YOL012C, strain htz1): 0.74 | normalized growth (S. cerevisiae deletion strains, locus YOL147C, strain pex11, hits give low values): 0.982 | normalized growth (S. cerevisiae deletion strains, locus YOR061W, strain CKA2, hits give low values): 0.996 | normalized growth (S. cerevisiae deletion strains, locus YOR069W, strain VPS5, hits give low values): 0.996 | normalized growth (S. cerevisiae deletion strains, locus YOR083W, strain WHI5 (second series), hits give low values): 0.915 | normalized growth (S. cerevisiae deletion strains, locus YOR136W, strain idh2, hits give low values): 0.996 | normalized growth (S. cerevisiae deletion strains, locus YOR144C, strain elg1, hits give low values): 0.996 | normalized growth (S. cerevisiae deletion strains, locus YOR184W, strain ser1, hits give low values): 0.953 | normalized growth (S. cerevisiae deletion strains, locus YOR231W, strain MKK1, hits give low values): 0.989 | normalized growth (S. cerevisiae deletion strains, locus YOR316C, strain cot1, hits give low values): 0.979 | normalized growth [15]: 1.03 | normalized growth [16]: 0.997 | normalized growth (S. cerevisiae deletion strains, locus YPL256C, strain CLN2, hits give low values): 0.974 | normalized growth (S. cerevisiae deletion strains, locus YPR119W, strain clb2, hits give low values): 0.979 | normalized growth (S. cerevisiae deletion strains, locus YPR141C, strain kar3, hits give low values): 0.991 | normalized growth (S. cerevisiae deletion strains, locus YPR163C, strain tif3, hits give low values): 0.984 | normalized growth (S. cerevisiae deletion strains, locus YPR167C, strain met16, hits give low values): 0.982 | normalized growth (S. cerevisiae deletion strains, strain wtn01, hits give low values): 0.993 | normalized growth [17]: 1.01

Source: PubChem BioAssay AID1159580 (chemical genetic matrix, 2015)
